Assay results taken from PubChem BioAssay (NCATS).
Values without a mark were called inactive. For some of these results: Measured potencies and affinities stand elsewhere. Active and inactive are the calls of the source. The rule behind the calls is not given here.

How the values were obtained:
[1] = Ebola virus entry assay, green fluorescence channel
[2] = Ebola virus entry assay, blue channel fluorescence
[3] = Ebola virus entry assay, ratio channel
[4] = Ebola virus entry assay, reporter ratio channel; Channel type: primary
Throughout, for efficacy: 0% is about no effect.

| Compound | efficacy [1] | outcome [2] | outcome [3] | outcome [4] | AC50 [2] | AC50 [3] | AC50 [4] |
| --- | --- | --- | --- | --- | --- | --- | --- |
| O=C(O)c1cn(-c2ccc(F)cc2)c2cc(N3CCNCC3)c(F)cc2c1=O | 23.7% | inactive | inactive | inactive | – | – | – |
| CC(=O)SC[C@@H](Cc1ccccc1)C(=O)NCC(=O)OCc1ccccc1 | 58% | – | – | – | 28.2 µM (active) | 28.2 µM (active) | 28.2 µM (active) |
| COc1ccc2c(c1)c(CC(=O)OCC(=O)O)c(C)n2C(=O)c1ccc(Cl)cc1 | 44.7% | inactive | inactive | inactive | – | – | – |
| CNCCC(Oc1ccccc1OC)c1ccccc1 (stereo unspecified) | 84.9% | – | – | – | 22.4 µM (active) | 17.8 µM (active) | 17.8 µM (active) |
| COC(=O)[C@H]1[C@H]2C[C@@H]3c4[nH]c5cc(OC)ccc5c4CCN3C[C@H]2C[C@@H](OC(=O)COc2ccc(OC)cc2)[C@@H]1OC | 21% | – | – | – | 22.4 µM (active) | 25.1 µM (active) | 25.1 µM (active) |
| CCOC(=O)C1=C(C)NC(C)=C(C(=O)OCC)C1c1ccccc1/C=C/C(=O)OC(C)(C)C | 50% | inactive | inactive | inactive | – | – | – |
| COc1ccc(CCN2CCC(Nc3nc4ccccc4n3Cc3ccc(F)cc3)CC2)cc1 | -220% | – | – | – | 5.01 µM (active) | 2.82 µM (active) | 2.82 µM (active) |
| O=C1[C@H]2CCCC[C@H]2C(=O)N1CCCCN1CCN(c2nsc3ccccc23)CC1 | 104% | – | – | – | 20 µM (active) | 17.8 µM (active) | 17.8 µM (active) |
| CCCCN1CCCC1C(=O)Nc1c(C)cc(C)cc1C (stereo unspecified) | 111% | inactive | inactive | inactive | – | – | – |
| O=C(CCN1CCN2CCCC2C1)N1c2ccccc2Sc2ccc(Cl)cc21 (stereo unspecified) | 163% | – | – | – | 11.2 µM (active) | 10 µM (active) | 10 µM (active) |
| CN1CCN(CCC(=O)N2c3ccccc3Sc3ccc(C(F)(F)F)cc32)CC1 | 68.9% | – | – | – | 4.47 µM (active) | 2.82 µM (active) | 2.82 µM (active) |
| CN1CCN(C2=Nc3cc(F)ccc3Cc3ccccc32)CC1 | 49.4% | – | – | – | 22.4 µM (active) | 31.6 µM (active) | 31.6 µM (active) |
| COc1ccc(/C=C/C(=O)c2ccc(OC)cc2OC)cc1 | 38.6% | – | inactive | – | 39.8 µM (active) | – | 39.8 µM (active) |
| CC(C)(C)c1ccc(C(O)CCCN2CCC(C(O)(c3ccccc3)c3ccccc3)CC2)cc1 (stereo unspecified) | 59% | – | – | – | 1.41 µM (active) | 0.891 µM (active) | 0.891 µM (active) |
| CN1CCC(Nc2ncc3ncnc(Nc4ccc(F)c(Cl)c4)c3n2)CC1 | 97.2% | inactive | inactive | inactive | – | – | – |
| CCCCOc1cc(C(=O)OCCN(CC)CC)ccc1N | 52.2% | – | – | – | 31.6 µM (active) | 31.6 µM (active) | 31.6 µM (active) |
| CC(C)(C)c1ccc(C(=O)CCCN2CCC(OC(c3ccccc3)c3ccccc3)CC2)cc1 | 47.5% | – | – | – | 7.94 µM (active) | 8.91 µM (active) | 8.91 µM (active) |
| OC(C#CCN1CCCC1)(c1ccccc1)c1ccccc1 | 80.1% | – | inactive | – | 39.8 µM (active) | – | 35.5 µM (active) |
| CCCCNc1ccc(C(=O)OCCN(C)C)cc1 | 66.1% | – | – | – | 20 µM (active) | 28.2 µM (active) | 28.2 µM (active) |
